Data taken from PubChem BioAssay (EPA / NIEHS).
Values joined by “and” are separate entries in the source; they are usually repeats but may differ in a detail not shown here. Identical values can stand only once. Some compounds were tested as several samples or in several runs, with calls that do not always agree. Active and inactive are the calls of the source. Rule for the calls: active = hit-call score of the fitted dose curve at least 0.9, where 1 is the maximum; inactive = score below 0.9.

Assays:
[1] = ATG_CRE_CIS: Attagene CIS-FACTORIAL HepG2 Assay for human cAMP Responsive Element (CRE) binding protein 3 (AID 2282926); conditions: HepG2 CRE cis-reporter, Attagene multiplexed mRNA; actives raise or lower the signal
Outline: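 Liver-derived HepG2, transfected with a CRE-containing reporter panel, exposed 24 h; transcript levels sized and quantified by capillary electrophoresis of labelled amplicons; signal changes either way referenced to vehicle.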

[2] = molecular target: CCAAT/enhancer-binding protein beta (Homo sapiens) (UniProt P17676); assay: ATG_C_EBP_CIS: Attagene CIS-FACTORIAL HepG2 Assay for human CCAAT/Enhancer Binding Protein (C/EBP) beta (AID 2282927); conditions: HepG2 Attagene cis-factorial transcription factor reporter; actives raise or lower the signal
Outline: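 Following a 24 h incubation with test chemical, transfected HepG2 cells yielded RNA whose reporter transcripts were quantified by RT-PCR and fluorescent capillary electrophoresis, with DMSO serving as baseline for bidirectional fitting.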

[3] = ATG_CMV_CIS: Attagene CIS-FACTORIAL HepG2 Assay for human CMV (Internal Marker) (AID 2282928); conditions: HepG2 CMV promoter reporter, transcription factor profiling; actives raise or lower the signal;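 note: endpoint acts as a background internal control marker rather than a target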
Outline: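 Fluorescence intensity of RT-PCR-derived reporter fragments, resolved by capillary electrophoresis, gives the signal. HepG2 liver cells bearing transfected cis-element reporters were treated 24 h; activity in either direction was fit relative to DMSO-treated controls.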

[4] = ATG_DR4_LXR_CIS: Attagene CIS-FACTORIAL HepG2 Assay for human Liver X Receptor (LXR), DR4 submotif (AID 2282929); conditions: HepG2 Attagene DR4 cis-reporter, mRNA transcription; actives raise or lower the signal
Outline: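 The endpoint is DR4-element-driven reporter transcripts after 24 h chemical exposure of transfected HepG2 cells. These were measured via RT-PCR and capillary electrophoresis, and gain or loss of signal was fitted relative to DMSO controls.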

[5] = molecular target: Aryl hydrocarbon receptor (Homo sapiens) (UniProt P35869); assay: ATG_Ahr_CIS: Attagene CIS-FACTORIAL HepG2 Assay for human Aryl Hydrocarbon Receptor (Ahr) (AID 2282930); conditions: HepG2 AhR cis-factorial reporter transcription; actives raise or lower the signal
Outline: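 Values derive from bidirectional fitting against DMSO negative control. Underlying signal: cis-element reporter mRNA in transiently transfected HepG2, harvested 24 h post-dose and measured by RT-PCR plus capillary electrophoresis.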

[6] = ATG_AP_1_CIS: Attagene CIS-FACTORIAL HepG2 Assay for human Activator Protein 1 (AP-1) (AID 2282931); conditions: HepG2 Attagene cis-factorial AP-1 reporter mRNA; actives raise or lower the signal
Outline: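 Readout is reporter transcript level from endogenous transcription factor activity, quantified by RT-PCR with fluorescent primer extension and capillary electrophoresis. Transiently transfected HepG2 cells, 24 h exposure. Curves fitted both directions versus DMSO.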

[7] = ATG_AP_2_CIS: Attagene CIS-FACTORIAL HepG2 Assay for human Activator Protein 2 (AP-2) (AID 2282932); conditions: HepG2 AP-2 cis-reporter, Attagene transcription factor profiling; actives raise or lower the signal
Outline: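 Cells (HepG2) transfected with promoter-driven reporter constructs, treated 24 h. Total RNA reverse-transcribed, reporter cDNA PCR-amplified, FAM-labelled by primer extension, digested, resolved by capillary electrophoresis. Activity fitted both directions versus DMSO.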

[8] = ATG_BRE_CIS: Attagene CIS-FACTORIAL HepG2 Assay for human Bone Morphogenetic Protein (BMP) Response Element (BRE) (AID 2282933); conditions: HepG2 BMP response element reporter, Attagene transcription factor profiling; actives raise or lower the signal
Outline: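 Multiplexed cis-reporter assay, HepG2, 24 h exposure. mRNA from reporter units quantified via RT-PCR/CE; DMSO baseline; bidirectional curve fit.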

[9] = molecular target: Transcription factor E2F1 (Homo sapiens) (UniProt Q01094); assay: ATG_E2F_CIS: Attagene CIS-FACTORIAL HepG2 Assay for human E2F Transcription Factor 1 (AID 2282935); conditions: HepG2 Attagene cis-reporter, E2F reporter RNA transcripts; actives raise or lower the signal
Outline: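 First, HepG2 cells were transfected with reporter transcription units. Next, they were dosed for 24 h. Then RNA was isolated, converted to cDNA, PCR-amplified, FAM-labeled, HpaI-digested and analyzed by capillary electrophoresis.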

[10] = molecular target: Retinoic acid receptor alpha (Homo sapiens) (UniProt P10276); assay: ATG_DR5_RAR_CIS: Attagene CIS-FACTORIAL HepG2 Assay for human Retinoic Acid Receptor Alpha (RARE), DR5 submotif (AID 2282934); conditions: HepG2 Attagene cis-factorial RARE DR5 reporter, mRNA; actives raise or lower the signal;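 for AC50: reporter responds to endogenous RAR alpha beta and gamma in HepG2 not RARA alone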
Outline: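 Endpoint fitted in both directions relative to DMSO as negative control. It reflects DR5 cis-element reporter mRNA induction in transiently transfected HepG2 cells, measured 24 h after dosing through RT-PCR and fluorescent capillary electrophoresis.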

Measured: AC50

Sequence of Aryl hydrocarbon receptor (Homo sapiens) (P35869 whole entry, looked up): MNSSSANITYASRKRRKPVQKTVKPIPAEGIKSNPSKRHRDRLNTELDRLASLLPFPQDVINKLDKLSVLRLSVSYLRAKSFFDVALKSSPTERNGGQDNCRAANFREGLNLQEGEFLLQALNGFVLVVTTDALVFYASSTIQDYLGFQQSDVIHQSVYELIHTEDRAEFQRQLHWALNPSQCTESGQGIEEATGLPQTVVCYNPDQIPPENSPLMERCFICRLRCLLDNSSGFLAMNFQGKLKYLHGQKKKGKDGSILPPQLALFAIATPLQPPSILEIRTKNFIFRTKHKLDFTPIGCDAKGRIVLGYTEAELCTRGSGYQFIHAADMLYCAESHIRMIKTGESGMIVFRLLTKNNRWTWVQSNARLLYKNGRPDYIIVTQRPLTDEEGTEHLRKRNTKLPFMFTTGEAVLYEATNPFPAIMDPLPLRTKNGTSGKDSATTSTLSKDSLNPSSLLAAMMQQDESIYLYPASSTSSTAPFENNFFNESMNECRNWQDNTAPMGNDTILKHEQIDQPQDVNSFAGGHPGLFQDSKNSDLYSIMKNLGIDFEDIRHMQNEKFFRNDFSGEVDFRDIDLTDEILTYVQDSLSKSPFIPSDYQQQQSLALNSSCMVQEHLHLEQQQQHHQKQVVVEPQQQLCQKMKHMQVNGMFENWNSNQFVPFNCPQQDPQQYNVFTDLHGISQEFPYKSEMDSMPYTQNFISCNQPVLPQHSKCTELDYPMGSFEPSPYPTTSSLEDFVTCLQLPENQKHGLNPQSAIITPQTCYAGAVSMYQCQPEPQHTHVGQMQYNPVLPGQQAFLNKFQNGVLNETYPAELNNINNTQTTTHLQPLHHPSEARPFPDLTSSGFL
Sequence of Retinoic acid receptor alpha (Homo sapiens) (P10276 whole entry, looked up): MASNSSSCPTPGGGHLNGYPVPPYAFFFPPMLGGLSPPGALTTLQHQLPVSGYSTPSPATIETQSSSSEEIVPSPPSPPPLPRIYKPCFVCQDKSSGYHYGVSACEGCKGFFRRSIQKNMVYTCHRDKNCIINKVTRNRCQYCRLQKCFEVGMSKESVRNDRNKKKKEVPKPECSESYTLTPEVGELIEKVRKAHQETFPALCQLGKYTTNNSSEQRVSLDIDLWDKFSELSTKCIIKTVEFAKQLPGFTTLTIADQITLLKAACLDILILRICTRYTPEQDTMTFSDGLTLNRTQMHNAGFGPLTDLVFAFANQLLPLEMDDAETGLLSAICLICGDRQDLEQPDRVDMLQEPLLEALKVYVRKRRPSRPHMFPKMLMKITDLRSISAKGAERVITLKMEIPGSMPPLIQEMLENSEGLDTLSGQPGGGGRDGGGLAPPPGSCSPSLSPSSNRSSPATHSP
Sequence of CCAAT/enhancer-binding protein beta (Homo sapiens) (P17676 whole entry, looked up): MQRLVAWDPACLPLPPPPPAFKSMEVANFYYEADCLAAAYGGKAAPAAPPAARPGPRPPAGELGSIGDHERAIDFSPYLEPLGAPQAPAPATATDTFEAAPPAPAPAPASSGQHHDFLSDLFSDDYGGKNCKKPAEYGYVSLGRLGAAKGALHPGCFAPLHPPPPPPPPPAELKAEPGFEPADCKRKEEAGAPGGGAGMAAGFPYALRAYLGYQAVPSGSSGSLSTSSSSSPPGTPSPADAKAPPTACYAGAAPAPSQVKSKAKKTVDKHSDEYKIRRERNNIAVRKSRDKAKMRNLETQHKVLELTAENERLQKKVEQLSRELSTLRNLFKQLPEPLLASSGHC
Sequence of Transcription factor E2F1 (Homo sapiens) (Q01094 whole entry, looked up): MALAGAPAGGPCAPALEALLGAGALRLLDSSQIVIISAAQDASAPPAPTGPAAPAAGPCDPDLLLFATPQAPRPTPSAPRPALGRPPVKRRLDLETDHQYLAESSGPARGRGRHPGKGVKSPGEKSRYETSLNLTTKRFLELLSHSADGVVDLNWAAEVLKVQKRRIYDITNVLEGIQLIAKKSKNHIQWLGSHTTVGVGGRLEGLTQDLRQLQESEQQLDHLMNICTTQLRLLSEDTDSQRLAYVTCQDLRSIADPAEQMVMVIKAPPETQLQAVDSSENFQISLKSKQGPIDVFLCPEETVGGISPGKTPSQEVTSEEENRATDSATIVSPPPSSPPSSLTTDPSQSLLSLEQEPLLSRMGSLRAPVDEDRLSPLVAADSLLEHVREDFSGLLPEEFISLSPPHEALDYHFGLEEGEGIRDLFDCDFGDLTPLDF

O=C1CCCCC1
not listed: [10]
inactive: all other assays above

Cc1ccc(-c2cc(C(F)(F)F)nn2-c2ccc(S(N)(=O)=O)cc2)cc1
active: [4] 14.4 µM
inactive: all other assays above

CCCCC(CC)COP(=O)(OCC(CC)CCCC)OCC(CC)CCCC (stereo not drawn)
active: [5] 68.9 µM
not listed: [10]
inactive: all other assays above

O=C(Oc1ccccc1)c1cccc(C(=O)Oc2ccccc2)c1
inactive: all assays above

CCCCOC(=O)CCCCC(=O)OCCCC
active: [3] 154 µM
inactive: all other assays above

N[C@@H](Cc1c[nH]c2ccccc12)C(=O)O
active: [5] 24 µM
inactive: all other assays above

CCN(CC)CCOc1ccc(C(=C(Cl)c2ccccc2)c2ccccc2)cc1
inactive: [1] | [2] | [3] | [4] | [5] | [7] | [8] | [10] | [9]
active: [1] 12.8 µM | [2] 17.4 µM | [3] 7.17 µM | [4] 3.89 µM and 3.11 µM | [5] 9.35 µM | [7] 11.4 µM

CC(=O)O[C@]1(C(C)=O)CC[C@H]2[C@@H]3C=C(Cl)C4=CC(=O)[C@@H]5C[C@@H]5[C@]4(C)[C@H]3CC[C@@]21C
inactive: [1] | [2] | [3] | [4] | [5] | [6] | [7] | [8] | [9]
active: [3] 100 µM and 73.3 µM and 33.4 µM | [4] 51.7 µM [middle of 4 runs] | [5] 150 µM and 158 µM | [6] 71.5 µM [middle of 4 runs] | [7] 173 µM and 60.4 µM | [8] 30.1 µM and 43.7 µM and 33.4 µM | [9] 145 µM

CCCC(=O)O
active: [1] 0.0135 µM | [3] 44.4 µM
inactive: all other assays above

Cc1c(C)c2c(c(C)c1O)CCC(C)(COc1ccc(CC3SC(=O)NC3=O)cc1)O2 (stereo not drawn)
active: [4] 6.81 µM | [6] 9.14 µM
not listed: [10]
inactive: all other assays above

Nc1nc(Cl)nc2c1ncn2[C@H]1C[C@H](O)[C@@H](CO)O1
active: [3] 23.7 µM
not listed: [10]
inactive: all other assays above

CC(=O)O
not listed: [10]
inactive: all other assays above

O=C1NC(=O)C(c2ccccc2)(c2ccccc2)N1
active: [5] 59.3 µM
not listed: [10]
inactive: all other assays above

CC(COCC(C)OC(=O)c1ccccc1)OC(=O)c1ccccc1 (stereo not drawn)
inactive: all assays above

NCCOCCOCCN
not listed: [10]
inactive: all other assays above

C=CCCCCCCCCCCCC
active: [3] 100 µM | [4] 177 µM
not listed: [10]
inactive: all other assays above

C/C=C/C=C/C(=O)O
not listed: [10]
inactive: all other assays above

CC(N)=O
active: [5] 29 µM
inactive: [1] | [2] | [3] | [4] | [5] | [6] | [7] | [8] | [10] | [9]

O=Cc1ccccc1C=O
inactive: all assays above

C=CCc1ccc(OC)c(OC)c1
not listed: [10]
inactive: all other assays above

O=C(NS(=O)(=O)/C=C/c1cccs1)c1ccc(F)cc1Br
inactive: all assays above

NC=O
inactive: all assays above

CCCCCCC(C=O)=Cc1ccccc1
inactive: [1] | [2] | [3] | [4] | [6] | [7] | [8] | [10] | [9]
active: [3] 74.3 µM | [5] 37.4 µM and 60 µM | [6] 60 µM | [8] 44.9 µM

CSc1ccc(Oc2ccc(S(N)(=O)=O)cc2CN(C)C)cc1C
active: [7] 26.8 µM
not listed: [10]
inactive: all other assays above

Cc1cc(SC2=C(O)C[C@@](CCc3ccc(N)cc3)(C(C)C)OC2=O)c(C(C)(C)C)cc1CO
not listed: [10]
inactive: all other assays above

Cn1cnc2c1c(=O)[nH]c(=O)n2C
inactive: all assays above

CC(C)c1cccc(C(C)C)c1
inactive: all assays above

CC(=O)OC1CC(C)OC(C)O1 (stereo not drawn)
inactive: all assays above

O=NO
inactive: all assays above

CCCC[C@H]1CN(CC2CCOCC2)C(=O)OC12CCN(C1(C)CCN(C(=O)c3c(C)ncnc3C)CC1)CC2
not listed: [10]
inactive: all other assays above

COC(=O)[C@H]1[C@H]2C[C@@H]3c4[nH]c5cc(OC)ccc5c4CCN3C[C@H]2C[C@@H](OC(=O)c2cc(OC)c(OC)c(OC)c2)[C@@H]1OC
active: [1] 21.9 µM | [4] 22.8 µM | [5] 12.5 µM | [6] 25.5 µM
not listed: [10]
inactive: all other assays above

CO[C@@H]1COCC[C@@H]1N[C@@H]1CC[C@@](C(=O)N2CCc3ncc(C(F)(F)F)cc3C2)(C(C)C)C1
not listed: [6] | [10]
inactive: all other assays above

O=C(N[C@@H](c1ccccc1)[C@@H]1CCCCN1)c1cccc(C(F)(F)F)c1Cl
active: [1] 25.4 µM | [3] 12.1 µM | [7] 33 µM | [10] 20.9 µM
not listed: [6]
inactive: all other assays above

CC(C)OC(=O)C(C)(C)Oc1ccc(C(=O)c2ccc(Cl)cc2)cc1
active: [3] 67.9 µM | [4] 61 µM | [8] 45.7 µM
not listed: [6]
inactive: all other assays above

CCc1nc(N)nc(N)c1-c1ccc(Cl)cc1
active: [1] 100 µM | [2] 15 µM | [3] 2.18 µM
not listed: [6] | [10]
inactive: all other assays above

CN(C)C(=O)NC1(c2ccccc2)CCN(CC[C@@]2(c3ccc(F)c(F)c3)CN(C(=O)c3ccccc3)CCO2)CC1
active: [6] 100 µM
not listed: [10]
inactive: all other assays above

Cc1ccc(C(C)(C)C)c(O)c1
active: [1] 147 µM | [3] 100 µM | [4] 167 µM
not listed: [10]
inactive: all other assays above

CCCCCCC(CCCCCCCCCCC(=O)OCC(COC(C)=O)OC(C)=O)OC(C)=O (stereo not drawn)
active: [3] 35.6 µM
not listed: [6] | [10]
inactive: all other assays above

CC(=O)OCC(COC(C)=O)OC(C)=O
not listed: [6] | [10]
inactive: all other assays above

NC1CCCCC1
not listed: [6]
inactive: all other assays above
